Reference: PubChem BioAssay AID2562 (National Center for Advancing Translational Sciences (NCATS), 2010)
Inconclusive results are not listed. The source made the active and inactive calls. Calls follow the shape of the dose curve; as a rule, active = well fitted curve in the direction sought with a large enough effect; inconclusive = small, poorly fitted or top-dose-only effect, or effect the other way, or another doubt; inactive = no such curve, though single readings can be large or run the other way.

target: Pyruvate kinase PKLR (Homo sapiens) (UniProt P30613); experiment: Secondary LDH Assay for Activators of Human Reticulocyte Pyruvate Kinase: for Probe SAR; details: purified hPK-R, LDH-coupled NADH fluorescence kinetic; series mostly up to 58.4 µM
In short: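 Purified hPK-R (10 nM) coupled to LDH (1 uM), with 0.1 mM PEP, 4.0 mM ADP, 0.2 mM NADH in Tris-Cl pH 8.0, KCl, MgCl2. Initial rates came from kinetic NADH fluorescence over 3-6 minutes, normalized to an EC100 activator such as fructose-bis-phosphate.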

Sequence of Pyruvate kinase PKLR (Homo sapiens) (P30613 whole entry, looked up): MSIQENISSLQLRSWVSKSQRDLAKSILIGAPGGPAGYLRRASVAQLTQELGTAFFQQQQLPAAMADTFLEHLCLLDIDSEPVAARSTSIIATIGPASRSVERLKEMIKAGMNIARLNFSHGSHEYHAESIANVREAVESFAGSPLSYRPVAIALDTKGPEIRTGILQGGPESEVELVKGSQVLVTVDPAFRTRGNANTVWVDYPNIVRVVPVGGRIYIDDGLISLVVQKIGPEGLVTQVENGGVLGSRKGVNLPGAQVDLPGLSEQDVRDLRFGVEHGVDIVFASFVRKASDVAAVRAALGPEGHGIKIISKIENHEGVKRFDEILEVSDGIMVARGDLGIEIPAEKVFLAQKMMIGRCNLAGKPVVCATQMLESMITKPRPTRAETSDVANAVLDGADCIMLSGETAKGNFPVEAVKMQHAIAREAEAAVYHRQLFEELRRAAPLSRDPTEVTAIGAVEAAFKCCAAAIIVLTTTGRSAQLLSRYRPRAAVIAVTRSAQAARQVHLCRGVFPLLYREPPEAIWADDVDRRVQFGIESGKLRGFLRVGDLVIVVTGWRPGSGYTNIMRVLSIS

Potency, inactive:
O=C1c2ccccc2C(=O)N1Cc1ccccc1
Cc1cc(C)n2c(Nc3ccccc3)c(-c3ccc(C)o3)nc2n1
O=C1CCc2cc(S(=O)(=O)Nc3ccc(F)cc3)ccc2N1
Nc1cccc(S(=O)(=O)N2CCCN(S(=O)(=O)c3ccc4c(c3)OCCO4)CC2)c1
CC(=O)Nc1ccc(S(=O)(=O)Nc2ccc(C)c(C)c2)cc1
Cc1ccc(NS(=O)(=O)c2ccc3c(c2)oc(=O)n3C)cc1C
Cc1ccc(NS(=O)(=O)c2ccc3c(c2)N(C)CCO3)cc1C
Fc1ccccc1-c1ccc(-c2nc3ccc(Cl)cn3c2Nc2ccc(Cl)cc2)o1
Cc1ccccc1NS(=O)(=O)c1ccc2c(c1)CCC(=O)N2
Cc1ccc(NS(=O)(=O)c2ccc3c(c2)CC(=O)N3C)cc1C
Cc1ccc(NS(=O)(=O)c2cccc(C(=O)O)c2)cc1C
Cc1ccc(OC2=NS(=O)(=O)c3ccccc32)cc1
Cc1ccn2c(NC3CCCCC3)c(-c3ccc(C)o3)nc2c1
O=C1CCc2cc(S(=O)(=O)Nc3ccccn3)ccc2N1
Cc1ccc(-c2nc3ccc(Cl)cn3c2Nc2ccccc2)o1
Cc1ccc(NS(=O)(=O)c2ccc3c(ccn3C)c2)cc1C
CC(=O)N1c2ccc(S(=O)(=O)Nc3ccc(C)c(C)c3)cc2CC1C (stereo not drawn)
Cc1ccc(NS(=O)(=O)c2cc3c(cc2F)NC(=O)CC3)cc1C
